{
  "source": "PubChem BioAssay (EPA / NIEHS)",
  "note": "Results filed as inconclusive are left out. The source made the active and inactive calls. How the source made its calls: active means hit-call score of the fitted dose curve at least 0.9, where 1 is the maximum; inconclusive means response in the unintended direction; inactive means score below 0.9.",
  "data": [
    {"biological_target": "Cellular tumor antigen p53 (Homo sapiens) (UniProt P04637)", "sequence (P04637 whole entry, looked up)": "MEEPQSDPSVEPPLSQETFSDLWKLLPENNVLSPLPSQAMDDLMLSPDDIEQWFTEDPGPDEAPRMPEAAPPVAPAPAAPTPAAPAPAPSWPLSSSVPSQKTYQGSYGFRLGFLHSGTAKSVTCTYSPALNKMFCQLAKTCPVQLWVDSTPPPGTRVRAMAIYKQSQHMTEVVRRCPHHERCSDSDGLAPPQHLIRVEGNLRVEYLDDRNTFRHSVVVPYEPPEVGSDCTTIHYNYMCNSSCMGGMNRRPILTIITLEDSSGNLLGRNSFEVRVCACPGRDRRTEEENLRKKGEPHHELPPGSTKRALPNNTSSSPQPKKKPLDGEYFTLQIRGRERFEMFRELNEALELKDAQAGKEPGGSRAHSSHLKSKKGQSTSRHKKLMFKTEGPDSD", "assay": "TOX21_p53_BLA_p5_ratio: Tox21 HCT-116 p53 Agonism Beta-lactamase Assay, Ratio, Phase 5 (AID 2283599)", "outline": "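HCT-116 p53-bla cells (4000/well) plated 5 h, dosed with compound (217-fold DMSO dilution) for 16 h at 37 C; CCF4-AM substrate 2 h at room temperature. Activity is the 460/530 nm emission ratio (405 nm excitation), fitted in gain-of-signal direction versus DMSO.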", "values": [
      {"smiles": "Cc1nnc2n1-c1sc(CCc3ccc(CC(C)C)cc3)cc1C(c1ccccc1Cl)=NC2C", "note": "(centres undefined)", "AC50": "39.8 µM (active)"},
      {"smiles": "NCCCNCCCN", "outcome": "inactive"},
      {"smiles": "CCSC(=O)Cl", "outcome": "inactive"},
      {"smiles": "CN(C)CCc1c[nH]c2cccc(OP(=O)(O)O)c12", "outcome": "inactive"},
      {"smiles": "Clc1ccc(C2(Cn3cncn3)OCCO2)c(Cl)c1", "outcome": "inactive"},
      {"smiles": "CCCCNCC(O)c1ccc(O)cc1", "note": "(centres undefined)", "outcome": "inactive"},
      {"smiles": "CCC(C(N)=O)N1CCCC1=O", "note": "(centres undefined)", "outcome": "inactive"},
      {"smiles": "C=CCOC(C)=O", "outcome": "inactive"},
      {"smiles": "Cc1coc2c1CCC(C)C2", "note": "(centres undefined)", "outcome": "inactive"},
      {"smiles": "ClCC1CO1", "note": "(centres undefined)", "outcome": "inactive"},
      {"smiles": "CCOC(=O)N(C)C(=O)CSP(=S)(OCC)OCC", "outcome": "inactive"},
      {"smiles": "CCN(CC)Cc1nccn1-c1ccc([N+](=O)[O-])cc1C(=O)c1ccccc1Cl", "outcome": "inactive"},
      {"smiles": "CC(=O)C(C)(C)C", "outcome": "inactive"},
      {"smiles": "O=[N+]([O-])c1cccc(O)c1", "outcome": "inactive"},
      {"smiles": "NP(N)(=O)NC(=O)c1ccc(F)cc1", "outcome": "inactive"},
      {"smiles": "C=CCC1([C@@H](C)CCC)C(=O)NC(=O)NC1=O", "outcome": "inactive"},
      {"smiles": "CC(Cl)(Cl)[N+](=O)[O-]", "outcome": "inactive"},
      {"smiles": "COC1CC(=C(c2cccs2)c2cccs2)C[N+](C)(C)C1", "note": "(centres undefined)", "outcome": "inactive"},
      {"smiles": "Clc1cc2c(cc1Cl)Oc1cc(Cl)c(Cl)cc1O2", "outcome": "inactive"},
      {"smiles": "CCCCC/C=C\\C/C=C\\C/C=C\\C/C=C\\CCCC(=O)NCC(=O)O", "outcome": "inactive"},
      {"smiles": "O=C(O)c1ccccc1C(=O)Nc1cccc2ccccc12", "outcome": "inactive"},
      {"smiles": "CCN1C[C@]2(COC)[C@H](O)C[C@H](OC)[C@@]34[C@@H]5C[C@@]6(O)[C@H](OC(=O)c7ccccc7)[C@@H]5[C@@](OC(C)=O)([C@@H]([C@H](OC)[C@H]23)[C@@H]14)[C@@H](O)[C@@H]6OC", "outcome": "inactive"},
      {"smiles": "COc1cc(CCN)cc(OC)c1OC", "outcome": "inactive"},
      {"smiles": "COC(=O)[C@@H]1[C@H]2CC[C@@H](C[C@H]1OC(=O)c1ccccc1)N2C", "outcome": "inactive"},
      {"smiles": "O=S1(=O)OCCO1", "outcome": "inactive"},
      {"smiles": "Cc1cc(C)c(C(=O)P(=O)(C(=O)c2c(C)cc(C)cc2C)c2ccccc2)c(C)c1", "outcome": "inactive"},
      {"smiles": "CCCN1CCC[C@@H]2Cc3nc(N)ncc3C[C@H]21", "outcome": "inactive"},
      {"smiles": "CC1=C2[C@H]3OC(=O)[C@@H](C)[C@@H]3CC[C@@]2(C)C=CC1=O", "outcome": "inactive"},
      {"smiles": "CCC(=O)OC1(c2ccccc2)CCN(C)CC1", "outcome": "inactive"}
    ]},
    {"test_system": "not listed separately", "assay": "TOX21_p53_BLA_p5_viability: Viability Assessment in the Tox21 HCT-116 p53 Agonism Beta-lactamase Assay, Phase 5 (AID 2283600)", "outline": "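Viability came from CellTiter-Glo ATP luminescence, read after 30 min at room temperature. Before this, HCT-116 p53-bla cells (4000/well) had 16 hours of compound exposure at 37C, with DMSO stocks diluted 217-fold on transfer.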", "values": [
      {"smiles": "CNC(=O)NC(O)C(Cl)(Cl)Cl", "note": "(centres undefined)", "outcome": "inactive"},
      {"smiles": "Cc1nnc2n1-c1sc(CCc3ccc(CC(C)C)cc3)cc1C(c1ccccc1Cl)=NC2C", "note": "(centres undefined)", "AC50": "23 µM (active)"},
      {"smiles": "NCCCNCCCN", "outcome": "inactive"},
      {"smiles": "CCSC(=O)Cl", "outcome": "inactive"},
      {"smiles": "CN(C)CCc1c[nH]c2cccc(OP(=O)(O)O)c12", "outcome": "inactive"},
      {"smiles": "Clc1ccc(C2(Cn3cncn3)OCCO2)c(Cl)c1", "outcome": "inactive"},
      {"smiles": "CCCCNCC(O)c1ccc(O)cc1", "note": "(centres undefined)", "outcome": "inactive"},
      {"smiles": "CCC(C(N)=O)N1CCCC1=O", "note": "(centres undefined)", "outcome": "inactive"},
      {"smiles": "ClC(Cl)(Cl)C(Cl)(Cl)Cl", "outcome": "inactive"},
      {"smiles": "Cc1coc2c1CCC(C)C2", "note": "(centres undefined)", "outcome": "inactive"},
      {"smiles": "CN1C[C@H](CNC(=O)OCc2ccccc2)C[C@@H]2c3cccc4c3c(cn4C)C[C@H]21", "outcome": "inactive"},
      {"smiles": "CCOC(=O)N(C)C(=O)CSP(=S)(OCC)OCC", "outcome": "inactive"},
      {"smiles": "CCN(CC)Cc1nccn1-c1ccc([N+](=O)[O-])cc1C(=O)c1ccccc1Cl", "outcome": "inactive"},
      {"smiles": "CC(=O)C(C)(C)C", "outcome": "inactive"},
      {"smiles": "O=C1c2ccccc2C(=O)c2ccccc21", "outcome": "inactive"},
      {"smiles": "O=[N+]([O-])c1cccc(O)c1", "outcome": "inactive"},
      {"smiles": "NP(N)(=O)NC(=O)c1ccc(F)cc1", "outcome": "inactive"},
      {"smiles": "C=CCC1([C@@H](C)CCC)C(=O)NC(=O)NC1=O", "outcome": "inactive"},
      {"smiles": "c1ccc2c(c1)CCNC2", "outcome": "inactive"},
      {"smiles": "ClCC(Br)CBr", "note": "(centres undefined)", "outcome": "inactive"},
      {"smiles": "O=[N+]([O-])CCO", "outcome": "inactive"},
      {"smiles": "[2H]C([2H])([2H])[C@H](N)Cc1ccccc1", "outcome": "inactive"},
      {"smiles": "COC1CC(=C(c2cccs2)c2cccs2)C[N+](C)(C)C1", "note": "(centres undefined)", "outcome": "inactive"},
      {"smiles": "CC(C)NCC(O)c1ccc([N+](=O)[O-])cc1", "note": "(centres undefined)", "outcome": "inactive"},
      {"smiles": "CCCCC/C=C\\C/C=C\\C/C=C\\C/C=C\\CCCC(=O)NCC(=O)O", "outcome": "inactive"},
      {"smiles": "O=C(O)c1ccccc1C(=O)Nc1cccc2ccccc12", "outcome": "inactive"},
      {"smiles": "CCN1C[C@]2(COC)[C@H](O)C[C@H](OC)[C@@]34[C@@H]5C[C@@]6(O)[C@H](OC(=O)c7ccccc7)[C@@H]5[C@@](OC(C)=O)([C@@H]([C@H](OC)[C@H]23)[C@@H]14)[C@@H](O)[C@@H]6OC", "outcome": "inactive"},
      {"smiles": "COc1cc(CCN)cc(OC)c1OC", "outcome": "inactive"},
      {"smiles": "O=S1(=O)OCCO1", "outcome": "inactive"},
      {"smiles": "CC1=C2[C@H]3OC(=O)[C@@H](C)[C@@H]3CC[C@@]2(C)C=CC1=O", "outcome": "inactive"},
      {"smiles": "CCC(=O)OC1(c2ccccc2)CCN(C)CC1", "outcome": "inactive"}
    ]},
    {"biological_target": "Cellular tumor antigen p53 (Homo sapiens) (UniProt P04637)", "assay": "TOX21_p53_BLA_p4_ratio: Tox21 HCT-116 p53 Agonism Beta-lactamase Assay, Ratio, Phase 4 (AID 2283601)", "outline": "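HCT-116 p53 beta-lactamase reporter cells (4000/well) preincubated 5 h, then compound (217-fold dilution of DMSO stock) for 16 h at 37C. CCF4-AM substrate added 2 h at room temperature; 460/530 nm emission ratio fitted upward versus DMSO.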", "values": [
      {"smiles": "CNC(=O)NC(O)C(Cl)(Cl)Cl", "note": "(centres undefined)", "outcome": "inactive"},
      {"smiles": "Cc1nnc2n1-c1sc(CCc3ccc(CC(C)C)cc3)cc1C(c1ccccc1Cl)=NC2C", "note": "(centres undefined)", "AC50": "42.2 µM (active)"},
      {"smiles": "NCCCNCCCN", "outcome": "inactive"},
      {"smiles": "CCSC(=O)Cl", "outcome": "inactive"},
      {"smiles": "Clc1ccc(C2(Cn3cncn3)OCCO2)c(Cl)c1", "outcome": "inactive"},
      {"smiles": "CCCCNCC(O)c1ccc(O)cc1", "note": "(centres undefined)", "outcome": "inactive"},
      {"smiles": "CCC(C(N)=O)N1CCCC1=O", "note": "(centres undefined)", "outcome": "inactive"},
      {"smiles": "C=CCOC(C)=O", "outcome": "inactive"},
      {"smiles": "ClCC1CO1", "note": "(centres undefined)", "outcome": "inactive"},
      {"smiles": "CCOC(=O)N(C)C(=O)CSP(=S)(OCC)OCC", "outcome": "inactive"},
      {"smiles": "CC(=O)C(C)(C)C", "outcome": "inactive"},
      {"smiles": "O=C1c2ccccc2C(=O)c2ccccc21", "outcome": "inactive"},
      {"smiles": "CON(C)C(=O)Nc1ccc(Br)cc1", "outcome": "inactive"},
      {"smiles": "NP(N)(=O)NC(=O)c1ccc(F)cc1", "outcome": "inactive"},
      {"smiles": "c1ccc2c(c1)CCNC2", "outcome": "inactive"},
      {"smiles": "CC(Cl)(Cl)[N+](=O)[O-]", "outcome": "inactive"},
      {"smiles": "O=[N+]([O-])CCO", "outcome": "inactive"},
      {"smiles": "CC(C)NCC(O)c1ccc([N+](=O)[O-])cc1", "note": "(centres undefined)", "outcome": "inactive"},
      {"smiles": "CCCCC/C=C\\C/C=C\\C/C=C\\C/C=C\\CCCC(=O)NCC(=O)O", "outcome": "inactive"},
      {"smiles": "O=C(O)c1ccccc1C(=O)Nc1cccc2ccccc12", "AC50": "70.1 µM (active)"},
      {"smiles": "CCN1C[C@]2(COC)[C@H](O)C[C@H](OC)[C@@]34[C@@H]5C[C@@]6(O)[C@H](OC(=O)c7ccccc7)[C@@H]5[C@@](OC(C)=O)([C@@H]([C@H](OC)[C@H]23)[C@@H]14)[C@@H](O)[C@@H]6OC", "outcome": "inactive"},
      {"smiles": "O=S1(=O)OCCO1", "outcome": "inactive"},
      {"smiles": "Cc1cc(C)c(C(=O)P(=O)(C(=O)c2c(C)cc(C)cc2C)c2ccccc2)c(C)c1", "outcome": "inactive"},
      {"smiles": "CC1=C2[C@H]3OC(=O)[C@@H](C)[C@@H]3CC[C@@]2(C)C=CC1=O", "outcome": "inactive"}
    ]}
  ]
}
